# HCMV antiviral: inhibitors of human cytomegalovirus; HFF cells, HCMV-luciferase reporter, 72 h; stronger effect = lower value; activity change, negative = inhibition, % at 57.5 µM; 4.5% of 410,000 active; AID 1259415; in the data active means activity change below about -60%; inconclusive means no clear call, values can overlap the other calls; inactive means above about -39%
#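 Two compound doses tested in HFFs infected with HCMV-luciferase, MOI 1 PFU/cell, 72 h at 37C. Lysate luminescence read with OneGlo; data normalized against buffer-only and 10uM Salinomycin inhibitor controls.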
# Vaccinia mCherry: vaccinia inhibition (mCherry reporter). 0.63% of 310,000 active. Vaccinia virus mCherry reporter infection, fluorescence. AID 720579. Potency, µM (top dose mostly 36.5 µM), inactives show top-dose activity change, negative = inhibition, actives largely listed as inhibitors; calls by dose curve; tested in A549 cells; further: potency means the concentration at half of the fitted maximal effect; nearly all actives have a fitted effect of over 35% in size
# VACV Venus inh: vaccinia inhibition (Venus reporter) | Vaccinia virus Venus reporter expression, fluorescence | Potency, µM (titrated, usually from 36.5 µM), for inactives: at the highest dose activity change, negative = inhibition, most hits filed as inhibitors | 0.46% of 330,000 active | AID 720580; calls by dose curve; tested in A549 cells; further: potency means the concentration at half of the fitted maximal effect; nearly all actives have a fitted effect of over 30% in size
# Lassa entry inh: Lassa virus entry inhibition; Lassa virus pseudotype entry inhibition, cell reporter; Potency, µM (doses to about 37.9 µM), without a hit: top-dose activity change, negative = inhibition, most hits filed as inhibitors; 1.2% of 300,000 active; AID 540256; calls by dose curve; tested in HEK293 cells; further: potency means the concentration at half of the fitted maximal effect; nearly all actives have a fitted effect of over 50% in size
# FMDV antiviral: blocks foot and mouth disease virus | FMDV antiviral cell-based qHTS | Potency, µM (titrated, usually from 57.9 µM), for inactives: at the highest dose activity change, negative = inhibition, actives largely listed as inhibitors | 1.2% of 410,000 active | AID 1159524; calls by dose curve; tested in HEK293T cells; further: read-out not given here; potency means the concentration at half of the fitted maximal effect; nearly all actives have a fitted effect of over 45% in size
# MARV entry inh: inhibitors of Marburg virus binding or cell entry. Marburg virus pseudotyped entry inhibition, cell reporter. Potency, µM (doses to about 37.8 µM), without a hit: top-dose activity change, negative = inhibition, hits mostly inhibitors. 1.8% of 300,000 active; calls by dose curve; tested in HEK293 cells; further: potency means the concentration at half of the fitted maximal effect
# Numbers without * were called inactive; i = inactive; ? = inconclusive; · = not tested or not shown; ! = repeats disagree; [ ] = dose if it differs, or a comment. In the library only some 6.5% were active in any assay of this set; here they are far more common. On the % scale 0 is the no-effect control and ±100 the full control effect.
SMILES,HCMV antiviral,Vaccinia mCherry,VACV Venus inh,Lassa entry inh,FMDV antiviral,MARV entry inh
Cc1ccc(NC(=O)N(Cc2c[nH]c3ccccc23)C2CCCCCC2)cc1C,-4,?,10%,2.5µM*,19%,?
CCOc1nc(Nc2cc(Cl)ccc2OC)nc(OCC)n1,-19,·,-3%,-17%,-5%,6%
COc1cc(/C=C2\SC(N)=NC2=O)ccc1O,-75*,-17%,?,-2%[46.1 µM],14%,?
O=C(Cn1cccn1)N1CCOc2c(cc(-c3ncc(C(F)(F)F)cc3Cl)cc2OCC2CCCO2)C1 (configuration not stated),·,i,-14%,·,-16%,·
COc1ccc(/C=c2/sc3n(c2=O)C(c2ccccc2OC)C2=C(N=3)c3ccccc3CC2)cc1O (configuration not stated),-64*,·,·,-25%,-11%,23µM*
CN(c1ccccc1)S(=O)(=O)c1cccc(C(=O)Nc2ccc3c(c2)CCC3)c1,?,-14%,-21%,16µM*,-16%,16%
CC(=O)Nc1ccc(C(=O)N(C)C(C(=O)Nc2ccc(C)cc2)c2ccccn2)cc1 (configuration not stated),-63*,-9%,-1%,-11%,-8%,10%
O=C(N/N=C/c1sc(N2CCOCC2)nc1-c1ccccc1)c1ccccc1O,-20,?,?,1.3µM*,-2%,7.9µM*
CCCCCN(C(=O)CN1CCC(Cc2ccccc2)CC1)c1c(N)n(CCCC)c(=O)[nH]c1=O,46,-16%,-16%,?,-16%,10µM*
O=C(Nc1ccccc1Cl)C1C(c2ccccc2)C1(Cl)Cl (configuration not stated),-21,·,·,·,-21%,·
COc1ccc(-c2nc(CS(=O)(=O)CC(=O)NCCc3cc(OC)ccc3OC)c(C)o2)cc1,-71*,·,·,-10%,9%,?
CCOc1cc2[nH]c(=S)n(Cc3ccc(C(=O)NCC(OC)OC)cc3)c(=O)c2cc1OCC,26,·,·,-19%,-6%,-20%
Cc1cccc(C(=O)Nc2nc(-c3nnn(-c4cc(C)ccc4C)c3C)ns2)c1,-62*,-23%[7.34 µM],-25%[7.34 µM],-6%[46.1 µM],?,·
Cc1oc(-c2ccccc2NC(=O)c2ccccn2)nc1CNC(=O)c1ccc(Oc2ccccc2)o1,·,-11%,-6%,·,3%,·
O=C(NC1CCCCC1)C(c1cccnc1)N(C(=O)CCl)c1ccccc1Cl (configuration not stated),-103*,?,10µM*,?,-13%,?
CSc1ccccc1C(=O)NCc1nc(-c2cccc(NC(=O)c3ccoc3C)c2)oc1C,·,?,-29%,·,32µM*,·
O=C(O)c1cc([N+](=O)[O-])ccc1N1CCCCC1,-4,-19%,-14%,10%,-13%,0%
O=C(N/N=C/c1cccnc1)C12CC3CC(CC(C3)C1)C2,56,i,-14%,16%[46.1 µM],-13%,?
COc1ccc2c(c1)Cc1sc(NC(=O)c3ccc(Cl)cc3)nc1-2,-63*,?,?,3%[46.1 µM],-19%,?
CC(C)(CO)NCc1cccc(OCc2ccc(Cl)cc2)c1,?,-17%,-26%,?,-7%,?
O=C(NCc1ccco1)c1c[nH]c2ccc(S(=O)(=O)Nc3ccc(F)cc3F)cc2c1=O,25,8%,-2%,?,56%,?
COc1ccc(/C=C2\CCCC3C2=NN(C(=O)c2scnc2C)C3c2ccc(OC)c(OC)c2)cc1OC (configuration not stated),-8,·,·,5.2µM*,-3%,?
CCOC(=O)c1c(C)oc2nc(C)nc(N3CCN(c4ccccc4)CC3)c12,?,-25%,-27%,-12%[46.1 µM],28µM*,·
Cc1cnc(-n2ncc(C(=O)NCc3cccnc3)c2C)nc1-c1ccc(F)cc1,·,?,-29%,·,-26%,·
CCOc1ccccc1NC(=O)C(CC(C)C)NS(=O)(=O)c1ccc2c(c1)CCN2C(C)=O (configuration not stated),-16,1%,-4%,-23%[46.1 µM],16%,?
SMILES,HCMV antiviral,Vaccinia mCherry,VACV Venus inh,Lassa entry inh,FMDV antiviral,MARV entry inh
Cc1cnc(-n2ncc(C(=O)N(C)CC3CCCN(C)C3)c2C2CC2)nc1-c1cccs1 (configuration not stated),·,-20%,-12%,·,-16%,·
CCOC(=O)C(NC(=O)CC)(Nc1ccccc1OC)C(F)(F)F (configuration not stated),-4,·,-11%,1%,-14%,2%[46.1 µM]
Nc1nc(CCl)nc(N(c2ccccc2)c2ccccc2)n1,-98*,?,-36%,?,32µM*,?
O=C(Nc1ccc(Nc2ccccc2)cc1)N1CCOCC1,-63*,-7%,4%,4%,4%,15%
CN(C)c1ccc(C=C2C=Cc3ccccc32)cc1,2,i,-17%,6.3µM*,-1%,-25%
CCOC(=O)C1=C[C@@H](C(C)(C)C)N(S(=O)(=O)c2ccccc2C)[C@H]1c1ccc(Cl)cc1,-77*,4%,0%,·,?,·
Cc1cc(C)c2c(N)c3cccc(C)c3nc2n1,-99*,10µM*,10µM*,?,-12%,3.7µM*
COc1ccc(C(=O)/C(=C\c2ccco2)N2C=CC=CC2=C(C#N)C#N)cc1,·,?,?,?,11µM*,?
Cc1c(C(=O)OC2CCCC2)[nH]c2c1C(=O)CC(c1ccco1)C2 (configuration not stated),-95*,?,?,·,?,·
Cc1csc(CN(C)C(=O)CC2C(=O)NCCN2Cc2ccc(F)cc2Cl)n1 (configuration not stated),-32,·,·,·,-9%,·
Cc1ccc(S(=O)(=O)N2CCC(=O)N(C(COCc3cccc(C(F)(F)F)c3)C(C)C)CC2)cc1 (configuration not stated),·,?,?,?,?,13µM*
Cc1ccc(C(C(=O)NCC2CCCO2)N(C(=O)c2snc(C(N)=O)c2N)c2ccc3c(c2)OCCO3)cc1 (configuration not stated),-5,-4%,-10%,6.3µM*,-2%,?
O=C(Nc1ccc2nc(-c3cccnc3)[nH]c2c1)c1ccco1,-67*,25%,15%,-5%,-14%,-17%
COc1ccc(-c2ccc(/C=C(\NC(=O)c3ccccc3)C(=O)N3CCOCC3)o2)cc1,-63*,?,?,-19%,-11%,?
CSc1ccc(CCNC(=O)CCc2c(C)nc3c4cccnc4nn3c2C)cc1,-30,-11%[7.34 µM],-10%,28%[46.1 µM],-26%,-17%[46.1 µM]
C=C1C(=O)[C@]23C[C@H]1CC[C@H]2[C@]1(C)[C@@H](OC(C)=O)CC[C@@](C)(C(=O)OC)[C@H]1C[C@@H]3OC(C)=O,-100*,?,?,·,11µM*,·
CCOC(=O)c1cnc(Nc2nc3ccccc3o2)nc1C,-33,·,·,1.3µM*,?,4.1µM*
CN(C)Cc1ccccc1OC(=O)N(C)C,-2,·,-12%,1%,-20%,?
O=C(c1cccc(S(=O)(=O)N2CCc3ccccc32)c1)N1CCN(c2ccccc2)CC1,?,-25%,-10%,4µM*,-12%,?

# Screening data deposited in PubChem by National Center for Advancing Translational Sciences (NCATS).
